Bioassay records deposited in PubChem BioAssay by National Center for Advancing Translational Sciences (NCATS).
GAA spleen mod – qHTS Assay for Inhibitors and Activators of Human alpha-Glucosidase From Spleen Homogenate. Lysosomal alpha-glucosidase (Homo sapiens), P10253. human spleen homogenate, 4-MU-alpha-glucoside fluorescence. Potency, µM (top dose mostly 79.9 µM), for inactives: at the top dose activity change, negative = inhibition, most hits filed as inhibitors. actives 0.006% (n = 240,000);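 further: potency means the concentration at half of the fitted maximal effect; 0% = enzyme with vehicle and -100% = no enzyme basal signal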
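Human spleen homogenate (1 ug) incubated with compounds and 1 mM 4-methylumbelliferyl-alpha-D-glucopyranoside in pH 5.0 citrate/phosphate buffer, 37 C, 40 min. Stopped at pH 10; 4-MU fluorescence (Ex 365/Em 440 nm); AC50 by Hill fit.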
GAA glycogen – qHTS Assay for Inhibitors and Activators of Human alpha-Glucosidase Cleavage of Glycogen; Lysosomal alpha-glucosidase (Homo sapiens), P10253; recombinant GAA, glycogen substrate, Amplex Red glucose oxidase fluorescence; Potency, µM (titrated, usually from 76.4 µM), for the others: top-dose activity change, negative = inhibition, most hits filed as inhibitors; actives 0.38% (n = 300,000); AID 2100, 2009;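 further: potency means the concentration at half of the fitted maximal effect; 0% = full enzyme reaction and -100% = no-enzyme basal signal; the screen sought inhibitors and activators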
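qHTS, 1536-well; enzyme 4 nM final; cpd up to 77 uM; substrate bovine liver glycogen 30 ug; 50 mM citrate/phosphate pH 5.0, 0.01% Tween-20; 37 C, 40 min; Amplex Red detection 45 min RT; Hill fit → AC50.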
GAA inhib – qHTS Assay for Inhibitors of Human alpha-Glucosidase as a Potential Chaperone Treatment of Pompe Disease; AID 1466, 2008; Potency, µM (doses to about 76.9 µM), for the others: at the highest dose activity change, negative = inhibition, actives largely listed as inhibitors; purified human GAA, 4-MU-alpha-glucoside fluorescence; actives 0.005% (n = 200,000);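 further: potency means the concentration at half of the fitted maximal effect; plate controls were uninhibited enzyme wells for no effect and no-enzyme background for full effect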
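Fluorescence at Ex 365/Em 440 nm from 4-methylumbelliferone reported enzyme activity after 20 min at room temperature. Reactions used 4 nM enzyme and 400 uM substrate at pH 5.0; curves fitted with the Hill equation.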
GLA inh pH 4.5 – qHTS Assay for Inhibitors of Human alpha-Galactosidase at pH 4.5; Alpha-galactosidase A (Homo sapiens), P06280; 230,000 tested, under 10 active; activity change, negative = inhibition, % at 105 µM; purified enzyme, 4-MU-alpha-Gal fluorescence, pH 4.5;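 further: 0% = full activity with enzyme and -100% = basal without enzyme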
Target sequence (P06280 whole entry, looked up): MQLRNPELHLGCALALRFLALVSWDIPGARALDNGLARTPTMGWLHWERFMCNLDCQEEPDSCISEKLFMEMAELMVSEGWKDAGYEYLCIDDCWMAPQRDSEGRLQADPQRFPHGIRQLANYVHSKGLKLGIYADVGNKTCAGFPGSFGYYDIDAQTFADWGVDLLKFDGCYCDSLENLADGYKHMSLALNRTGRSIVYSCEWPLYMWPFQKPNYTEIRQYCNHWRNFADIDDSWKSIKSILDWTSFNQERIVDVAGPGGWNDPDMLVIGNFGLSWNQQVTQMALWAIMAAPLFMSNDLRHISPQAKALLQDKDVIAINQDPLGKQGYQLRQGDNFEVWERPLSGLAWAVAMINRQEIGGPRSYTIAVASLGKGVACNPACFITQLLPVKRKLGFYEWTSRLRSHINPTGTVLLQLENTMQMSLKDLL
N370S GC mod – qHTS Assay for Inhibitors and Activators of N370S glucocerebrosidase as a Potential Chaperone Treatment of Gaucher Disease | Lysosomal acid glucosylceramidase (Homo sapiens), P04062 | N370S GC spleen homogenate, 4MU-glucoside fluorescence | Potency, µM (doses to about 59.4 µM), for the others: at the highest dose activity change, negative = inhibition, hits mostly inhibitors | actives 0.092% (n = 330,000) | AID 2101, 2009;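 further: potency means the concentration at half of the fitted maximal effect; 0% = full enzyme activity and -100% = no enzyme basal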
GLA spleen mod – qHTS Assay for Inhibitors and Activators of Human alpha-Galactosidase From Spleen Homogenate; human spleen homogenate, 4MU-alpha-Gal fluorescence, 40 min; AID 2107, 2009; actives 0.008% (n = 240,000); Potency, µM (titrated, usually from 80 µM), for inactives: at the highest dose activity change, negative = inhibition, actives largely listed as inhibitors;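 further: potency means the concentration at half of the fitted maximal effect; 0% = enzyme with vehicle and -100% = no enzyme basal signal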
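Spleen homogenate 1 ug + cpd (titration) + 4-MU-alpha-D-galactopyranoside 1 mM; 37C 40 min; 50 mM citrate/phosphate pH 5.0, 0.01% Tween-20; stop pH 10; fluorescence 365/440; AC50 via Hill.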
Active calls of the source: *; ? = inconclusive; · = no result given; [ ] = dose if it differs, or a comment. Most compounds without a hit are left out; they make up all but 0.43% or so of the library. The call rests on the fitted dose curve; in most records, active means well fitted curve in the direction sought with a large enough effect; inconclusive means small, poorly fitted or top-dose-only effect, or another doubt; inactive means no such curve, though single readings can be large; an effect the other way counts as inactive or inconclusive.

SMILES	GAA spleen mod	GAA glycogen	GAA inhib	GLA inh pH 4.5	N370S GC mod	GLA spleen mod
CC(C)Nc1nc(NC(C)C)nc(N(C)N)n1	1%	28µM*	-3%	2	·	4%
Cc1noc(C)c1-c1ccc2ncnc(NC3CCCc4ccccc43)c2c1 (stereo not drawn)	1%	·	·	·	-7%	5%
CNc1nc(NCc2ccccc2)c2ccccc2n1	·	-10%[76.3 µM]	·	·	29%	·
COC(=O)Nc1c(-c2ccccc2)nc2ccc(Cl)cn12	·	6%[76.3 µM]	·	·	-6%	·
CC(C)c1ccc(CNc2ccc(N3CCOCC3)cc2)cc1	-15%	28µM*	-6%	-20	-11%	-13%
COc1ccc(NC(=O)c2cccnc2)cc1	·	15%[76.3 µM]	·	·	-5%	·
Cc1ccc(C)c(-c2ccc(C(=O)O)o2)c1	6%[181 µM]	·	·	7	6%[136 µM]	11%[181 µM]
O=c1c(=Nc2ccccc2O)c(=O)c2ccccc12	4%	8.9µM*	4%	7	-2%	3%
OC[C@@H]1OC(O)[C@H](O)[C@H](O)[C@H]1O (stereo partly drawn)	9%	·	·	·	4%	3%
COc1ccc(-c2nc3ncccn3c2Nc2ccccc2)cc1	4%	?	-4%	-6	-6%	-2%
CCCCc1cc2c(cn1)C(=O)C(C)(OC(C)=O)C(=O)C2 (stereo not drawn)	5%[17.4 µM]	·	·	0	12%[12.8 µM]	2%[17.5 µM]
Oc1ccccc1-c1nc2cnccn2c1Nc1ccc2c(c1)OCCO2	-3%	7.9µM*	?	-5	15%	3%
CCCCCCCCCCCCC1CO1 (stereo not drawn)	7%	·	·	·	-2%	-2%
O=C(O)c1ccc(O)cc1	0%	·	·	·	-1%	-6%
CC(=O)N[C@H]1CSSC[C@@H](C(=O)N2CCC[C@H]2C(=O)N2CCC[C@H]2C(=O)N[C@@H](CCCCN)C(=O)N[C@@H](CC(=O)O)C(N)=O)NC(=O)CNC(=O)[C@H](Cc2c[nH]c3ccccc23)NC(=O)[C@H](CCCNC(=N)N)NC(=O)[C@@H](Cc2ccc3ccccc3c2)NC(=O)[C@H](Cc2cnc[nH]2)NC(=O)[C@H](CCC(=O)O)NC1=O	0%	·	·	·	-2%	-8%
COC(=O)[C@@H](NC(=O)N1CCc2nc(-c3ccc(OC)cc3C)c3c(c2C1)CO[C@@H](c1ccccc1)C3)C(C)C	4%[17.4 µM]	·	·	-4	-19%[12.8 µM]	2%[17.5 µM]
COc1cc(/C=N/Nc2ccc(C(=O)O)cc2)ccc1O	-4%	5.6µM*	-10%	-12[21.1 µM]	-20%	-1%
CCOc1cc(/C=N/Nc2nnc(C)n2N)ccc1O	·	11µM*	·	·	-13%	·
O=Nc1ccc(NO)cc1	-16%	·	·	·	-9%	-2%
Cc1c(NCc2cc(Cl)ccc2O)c(=O)n(-c2ccccc2)n1C	-3%	13µM*	11%	6	0%	-2%
Nc1nc(C2CC2)c(Sc2sc(N)nc2C2CC2)s1	2%	6.3µM*	5%	-4	-13%	0%
C=CCn1c2ccccc2c2nnc(SCC(N)=O)nc21	·	-14%	·	·	-14%	·
COc1ccc(C2=Nc3ccccc3OC2)cc1	2%	25µM*	0%	?	21%	8%
Cc1cc(=O)oc2c(N)c(O)ccc12	6%	10µM*	-1%	-1	-11%	-24%
O=c1c(O)cc(C2Oc3cc(O)cc(O)c3CC2O)cc2c(C3Oc4cc(O)cc(O)c4CC3O)cc(O)c(O)c12 (stereo not drawn)	4%	·	·	1	-15%	1%
SMILES	GAA spleen mod	GAA glycogen	GAA inhib	GLA inh pH 4.5	N370S GC mod	GLA spleen mod
O=C1Cc2cc(S(=O)(=O)N3CCCCC3)ccc2N1	·	?	·	·	-2%	·
COc1cc(/C=N/Nc2ccc(C(=O)O)cc2)cc(OC)c1OC	2%	?	·	-16	3%	-16%
COc1cc(CNc2ccc(N3CCOCC3)cc2)cc(Br)c1OC	-20%	45µM*	3%	-2	-10%	2%
O=S(=O)(NC1c2cccc3cccc(c23)C1N1CCNCC1)c1ccc(Cl)cc1 (stereo not drawn)	-8%	7%	8%	6	7.1µM*	-12%
COc1ccc2nc3c(cc2c1)Cn1c-3nc2ccccc2c1=O	15%	·	·	·	11%	?
Nc1ccccc1S(=O)(=O)Nc1cccc2cccnc12	-3%	·	·	·	9%	-1%
Cc1nonc1C(=O)N/N=C/c1ccc(O)c(O)c1	-6%	7.9µM*	0%	5	7%	0%
CC(=O)Nc1cc(OC(C)=O)c2nonc2c1OC(C)=O	-7%	16µM*	-5%	2	-6%	-10%
Nc1[nH]ncc1C(=O)Nc1cccc(C(F)(F)F)c1	-13%	11µM*	?	1	-3%	2%
COc1ccc(C(=O)CCNc2ccc(F)cc2)cc1	-4%	-5%	·	6	-4%	-7%
c1ccc(CCNc2nc(-c3ccncc3)nc3ccccc23)cc1	0%	-3%	·	-1	14µM*	-5%
